Laboratory results as given in the supplement of paper PMC6555819.

Each sequence was assayed on RXRa DBDmut IVT, anti-RXR (DBD mutation: RXRa K156A/R161A, NR concentration 90 nM) (assay: PBM binding z-score (relative to random genomic background probes); higher = stronger binding; sequences stand for … in GC…GCGATTGACAGCGTAGAATGAAGG).
Procedure, shortened: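 Binding z-scores take random background probes as their reference. They come from custom Agilent 4×180K protein-binding microarrays incubated 1 h with ligand-free nuclear receptor dimers, with antibodies against each partner (one per run) detecting binding. Scanned fluorescence was regression-normalized.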

Compared with CGAACGAGGGCATGTGTTGATAGCAAATGCCGAT, CCTCGGATGACAGAAGGTCAGAGCTGTCCGCTTT is lower in PBM binding z-score: 2.64 for the first, 0.111 for the second.

Going from GGAACGAGCGCAAGTTGATAGCAGAGTTTGATGG to TTACCAAGTTGAGCTGAGGTCGTTGATCCAACTC, the PBM binding z-score rises from 0.0943 to 0.245.

Going from GCGACTGGGGCATCAGCAGGTTACCATGACTTAA to CCTAGTTGGTCAAGTTCACACACGCTATAGGTAC, the PBM binding z-score rises from -0.0631 to 3.31.

First: ATCGAAAGGTCGACGAGGCGAGTATACACCGTTT
Second: TAACCAAGGTGAGCTGAGGTCGTTGATCCAACTC
The PBM binding z-score of the first is higher: 1.28 for the first, -0.0437 for the second.

Going from CTACCAAGGAGAACAAGGTCGTTGATTACTATTC to CCGACTCGGGCAGAAAGGTTACCATACCATCCGG, the PBM binding z-score falls from 1.2 to -0.246.

Compared with CCTACTGGGCCAAGGGCATTGATCAGTCAAAGCA, CCGACTGGGGCACAGGTTACCATACTCAGTACGA is higher in PBM binding z-score: -1.17 for the first, -0.122 for the second.

First: ACTAGCAGGCCAAGTTTGGGTCACGCAAACAAAG
Second: CGAACTAGGTCAGTACAGGACAGTGAAGGATGAT
The PBM binding z-score of the first is lower: -0.213 for the first, 0.399 for the second.

Compared with CCTCGGAGGACAGCAGGTCAGAGCTGTCCGCTTT, ATCTCTAGGTAAGACTCAGTACAGTGAAGAACGC is higher in PBM binding z-score: -0.0565 for the first, 0.238 for the second.

CCGACTGAGGCATAAGGTTACCATAAGCCAGCCC showed a PBM binding z-score of 0.281.
